Reference: PubChem BioAssay
The source made the active and inactive calls.

Experiments:
[1] = anti-His antibody binders, primary screen, artefact control for SMM control protein annotation, biochemical, small-molecule microarray, 635 nm fluorescence (AID 1128); conditions: anti-His Alexa647 antibody binding, higher = more signal;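 note: score merges feature fluorescence with signal-to-noise for each printed compound spot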
[2] = system: Human papillomavirus type 1a E7 protein (residues 1-88); assay: HPV1a E7 small-molecule binders, primary screen, biochemical, small-molecule microarray, residues 1-88, 635 nm (AID 1129); conditions: small-molecule microarray binding, fluorescence 635 nm; higher = more signal
[3] = biological target: Focal adhesion kinase 1 (Homo sapiens) (UniProt Q05397); assay: small-molecule microarray binders of FAK, primary screen, biochemical, 635/667 nm fluorescence, BSA, DTT (AID 1130); conditions: PTK2 binding, 635 nm fluorescence, higher = more signal;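 note: composite of spot emission at 667 nm and signal to noise over triplicate slides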
Chain of Focal adhesion kinase 1 (Homo sapiens) (Q05397 whole entry, looked up): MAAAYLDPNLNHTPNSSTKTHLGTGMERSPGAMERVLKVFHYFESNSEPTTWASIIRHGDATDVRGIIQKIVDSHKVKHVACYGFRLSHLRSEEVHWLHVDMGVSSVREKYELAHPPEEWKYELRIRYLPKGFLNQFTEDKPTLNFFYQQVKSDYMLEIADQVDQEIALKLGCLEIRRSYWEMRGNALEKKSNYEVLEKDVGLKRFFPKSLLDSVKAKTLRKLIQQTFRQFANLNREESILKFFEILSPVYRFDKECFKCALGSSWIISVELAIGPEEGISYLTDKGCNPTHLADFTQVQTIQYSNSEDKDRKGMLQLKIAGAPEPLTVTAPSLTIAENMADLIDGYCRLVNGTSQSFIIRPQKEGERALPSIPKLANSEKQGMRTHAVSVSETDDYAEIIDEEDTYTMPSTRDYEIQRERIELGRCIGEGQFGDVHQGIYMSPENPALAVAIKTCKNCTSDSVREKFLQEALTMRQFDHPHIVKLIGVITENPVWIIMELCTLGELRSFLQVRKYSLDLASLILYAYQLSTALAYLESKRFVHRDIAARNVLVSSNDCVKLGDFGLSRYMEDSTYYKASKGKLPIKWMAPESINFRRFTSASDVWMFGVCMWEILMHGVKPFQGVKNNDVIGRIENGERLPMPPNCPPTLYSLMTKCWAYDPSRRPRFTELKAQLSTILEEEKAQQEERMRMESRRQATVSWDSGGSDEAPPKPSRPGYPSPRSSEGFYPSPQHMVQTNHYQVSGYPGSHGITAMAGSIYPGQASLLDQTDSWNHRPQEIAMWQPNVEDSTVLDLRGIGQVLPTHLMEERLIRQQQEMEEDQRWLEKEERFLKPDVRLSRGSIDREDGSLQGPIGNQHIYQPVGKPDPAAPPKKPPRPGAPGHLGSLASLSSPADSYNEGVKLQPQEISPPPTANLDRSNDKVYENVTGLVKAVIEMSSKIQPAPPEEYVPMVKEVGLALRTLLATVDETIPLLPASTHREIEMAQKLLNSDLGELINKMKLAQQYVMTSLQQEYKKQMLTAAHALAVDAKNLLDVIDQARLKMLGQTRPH

[4] = system: Fibrinogen (Alexa647-labelled); assay: fibrinogen binders on compound microarrays, profiling panel, artefact control for SMM control-protein annotation, biochemical, small-molecule microarray, 635/667 nm fluorescence (AID 1131); conditions: fibrinogen-A647 binding fluorescence, higher = more signal;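 note: z-score merges 667 nm fluorescence with per-spot signal-to-noise over triplicate slides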
[5] = biological target: Follistatin (Homo sapiens) (UniProt P19883); assay: follistatin binders on small-molecule microarrays, primary screen, biochemical, small-molecule microarray, 635/667 nm fluorescence (AID 1132); conditions: FST binding, 635 nm fluorescence, higher = more signal
Chain of Follistatin (Homo sapiens) (P19883 whole entry, looked up): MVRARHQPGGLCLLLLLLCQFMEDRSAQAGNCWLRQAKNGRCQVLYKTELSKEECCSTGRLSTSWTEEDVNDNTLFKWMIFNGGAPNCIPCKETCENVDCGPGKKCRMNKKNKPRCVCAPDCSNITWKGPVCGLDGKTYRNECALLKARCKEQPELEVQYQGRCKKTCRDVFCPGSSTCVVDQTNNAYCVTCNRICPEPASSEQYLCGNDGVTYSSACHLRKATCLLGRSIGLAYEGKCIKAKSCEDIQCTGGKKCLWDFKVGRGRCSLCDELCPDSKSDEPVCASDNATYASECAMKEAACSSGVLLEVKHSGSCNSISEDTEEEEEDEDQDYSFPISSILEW

[6] = biological target: Fibroblast growth factor 2 (Homo sapiens) (UniProt P09038); assay: FGF2 binders on small-molecule microarrays, primary screen, biochemical, small-molecule microarray, 635/667 nm fluorescence (AID 1133); conditions: small-molecule microarray binding, FGF2, fluorescence 635/667; higher = more signal
Chain of Fibroblast growth factor 2 (Homo sapiens) (P09038 whole entry, looked up): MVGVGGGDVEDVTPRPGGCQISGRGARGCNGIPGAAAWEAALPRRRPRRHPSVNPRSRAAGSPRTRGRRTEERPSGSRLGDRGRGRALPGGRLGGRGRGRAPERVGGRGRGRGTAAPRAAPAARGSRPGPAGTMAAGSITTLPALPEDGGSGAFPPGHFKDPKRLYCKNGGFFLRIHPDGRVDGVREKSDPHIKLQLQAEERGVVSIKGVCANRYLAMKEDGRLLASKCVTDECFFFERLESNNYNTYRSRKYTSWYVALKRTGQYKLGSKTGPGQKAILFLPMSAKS

[7] = mitochondrial membrane potential change in A549 cells, profiling panel, cell-based, JC-1 fluorescence, basal, 24 h, 100 nL (AID 1138); conditions: higher = more signal;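 note: A549 lung adenocarcinoma cells under basal conditions with no added stimulus; test concentration not given here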
Lefty1 = Lefty1 binders on small-molecule microarrays, primary screen, biochemical, small-molecule microarray, 635/667 nm fluorescence (AID 1139); conditions: small-molecule microarray binding, fluorescence 635/667; higher = more signal
[8] = system: wheat germ agglutinin (Triticum aestivum), Alexa647-labelled; assay: wheat germ agglutinin binders on compound microarrays, profiling panel, artefact control for SMM control-protein annotation, biochemical, small-molecule microarray, 635/667 nm fluorescence (AID 1140); conditions: WGA-A647 binding, 635 nm fluorescence, higher = more signal;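 note: score merges 667 nm feature emission with signal to noise over triplicate slides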
[9] = biological target: Luciferin 4-monooxygenase (Photinus pyralis) (UniProt P08659); assay: firefly luciferase enzyme inhibitors, primary screen, biochemical, luminescence, purified enzyme, 2006 set (AID 1141); conditions: SteadyGlo luminescence, 30 min, higher = more signal, called active from +8 up or from −8 down;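 note: cell-free assay with purified firefly luciferase at 100 ng per well in PBS; test concentration not given here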
Chain of Luciferin 4-monooxygenase (Photinus pyralis) (P08659 whole entry, looked up): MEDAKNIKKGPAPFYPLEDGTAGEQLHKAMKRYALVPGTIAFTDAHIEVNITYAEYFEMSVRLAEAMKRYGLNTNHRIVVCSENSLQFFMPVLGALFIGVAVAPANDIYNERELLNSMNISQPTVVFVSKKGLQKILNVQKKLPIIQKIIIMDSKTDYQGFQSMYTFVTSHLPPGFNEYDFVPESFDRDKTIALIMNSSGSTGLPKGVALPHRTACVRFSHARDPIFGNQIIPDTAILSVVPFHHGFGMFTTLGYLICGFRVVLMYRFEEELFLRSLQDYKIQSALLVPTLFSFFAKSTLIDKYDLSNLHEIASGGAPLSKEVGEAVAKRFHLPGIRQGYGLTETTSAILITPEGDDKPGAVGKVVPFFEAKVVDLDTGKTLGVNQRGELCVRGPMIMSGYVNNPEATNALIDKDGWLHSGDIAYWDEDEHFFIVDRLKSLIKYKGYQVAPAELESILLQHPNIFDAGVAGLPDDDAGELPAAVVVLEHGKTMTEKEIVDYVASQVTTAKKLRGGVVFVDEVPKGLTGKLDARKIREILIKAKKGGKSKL

Compound	composite z-score [1]	composite z-score [2]	composite z-score [3]	composite z-score [4]	composite z-score [5]	composite z-score [6]	z-score [7]	composite z-score (Lefty1)	composite z-score [8]	z-score [9]
C=CCOC(=O)[C@H]1[C@@H]2C(=O)O[C@@H](c3ccccc3)[C@@H](c3ccccc3)N2[C@@H](c2ccc(OCCOC(=O)[C@H]3C[C@H]4C(=O)N5CCC[C@H]5C(=O)N4[C@H]3c3ccc(O)cc3)cc2)[C@]12C(=O)Nc1ccc(I)cc12	2.88	1.23	-0.0378	0.396	1.47	1.6	-0.87	1.54	1.66	0.269 (inactive)
CCCCCN1CC=CC23O[C@@H]4/C=C\CCCOC(=O)C4[C@H]2C(=O)N(CCCO)[C@@H]3C1=O (stereo not given in full)	2.06	1.3	1.23	-0.965	-0.162	-0.281	-0.564	0.157	0.197	-2.41 (inactive)
O=C(NCc1ccc(F)cc1)[C@H]1C[C@H]2C(=O)N[C@@H](Cc3ccccc3)C(=O)N2[C@H]1c1ccc(O)cc1	1.53	0.526	0.063	-0.102	1.38	1.59	0.574	-0.169	-0.262	-0.568 (inactive)
C#CCN(CC=C(C)C)[C@H](CO)c1ccccc1	-0.237	0.729	-0.122	-0.0376	0.391	0.295	-1.47	-0.0431	-0.196	0.648 (inactive)
CC(C)(C)OC(=O)CC[C@]1(C(=O)O)N=C(c2ccc(OCCCO)cc2)O[C@H]1c1ccccc1N=[N+]=[N-]	1.95	0.815	0.238	0.882	0.891	0.0606	-0.974	-0.811	0.963	-10.5 (active)
CN1C2C=C(CCCO)C(C3C(=O)N(C(N)=O)C(=O)C32)C1c1ccc(CN2CCCC2)cc1 (stereo not given)	0.161	-0.697	-0.311	-0.929	-0.0168	0.0692	-0.637	-0.484	-0.0816	0.73 (inactive)
O=C1C2C=CC(C(O)C(c3ccccc3)c3ccccc3)N(n3cnnc3)C2C(=O)N1Cc1ccccc1 (stereo not given)	0.305	1.21	0.638	0.977	0.552	1.54	-0.806	0.0063	0.131	1.01 (inactive)
COc1ccc(COC2OC[C@]3(C)[C@H]4C5=C(CN3C(=O)OC(C)(C)C)[C@H](C)C(CO)C(CO)C5CC[C@@H]24)cc1 (stereo not given in full)	1.08	1.19	0.649	0.968	0.535	-1.03	0.323	-0.209	0.831	1.52 (inactive)
CC(C)C(CO)N1C(=O)[C@@H]2[C@H]3C(=O)OCC=C[C@H]3OC23C=CCN(C(C)C)C(=O)[C@@H]13 (stereo not given in full)	0.443	-0.349	0.0732	-0.841	0.405	-0.501	-0.654	0.433	-0.131	0.316 (inactive)
CN(C)CCCNC(=O)[C@@]1(c2ccc([N+](=O)[O-])cc2)CC(=O)N(C2CCCCC2)[C@@H]1c1ccc(CO)cc1	-0.0406	0.108	-0.221	0.874	0.928	-0.209	1.22	0.401	-0.0351	-0.0244 (inactive)
COCCOC(=O)N1C(=O)[C@@]2(c3cc(C#CC4(O)CCCCCC4)ccc31)[C@H](c1ccc(O)cc1)N1[C@H](c3ccccc3)[C@H](c3ccccc3)OC(=O)[C@H]1[C@@H]2C(=O)Nc1nc2ccccc2s1	0.84	1.19	0.482	0.97	1.18	1.05	-1.85	0.562	0.227	-0.715 (inactive)
COCCOC(=O)N1C(=O)[C@@]2(c3cc(C#CC4=CCCCC4)ccc31)[C@H](C(=O)Nc1nc3ccccc3s1)[C@H]1C(=O)O[C@H](c3ccccc3)[C@H](c3ccccc3)N1[C@@H]2c1ccc(OCCO)cc1	0.424	1.07	0.147	0.192	1.18	0.898	-1.99	0.726	0.253	-5.3 (inactive)
CCOC(=O)[C@H]1C/C=C/C[C@H](C(=O)OCC)C(=O)O[C@H]2[C@@H](OC)O[C@H](CO)[C@@H](OC(=O)Nc3cccc(F)c3)[C@@H]2OC1=O	1.82	0.712	0.154	0.966	0.247	0.0815	-2.01	1.11	0.452	-1.14 (inactive)
O=C1C2C=CC(C(O)c3ccc(F)cc3)N(Nc3ccccc3F)C2C(=O)N1c1ccccc1 (stereo not given)	1.55	1.13	0.198	0.958	1	-0.514	-0.227	-0.497	1.17	1.28 (inactive)
CN1C(=O)C2C=CC(C(O)C3CC=CCC3)N(NC(=O)OC(C)(C)C)C2C1=O (stereo not given)	0.561	0.889	0.465	-0.0919	1.25	0.124	-0.0347	0.717	1.32	-0.71 (inactive)
CC(C)N1C(=O)c2ccccc2[C@](C)(C(=O)NCc2ccccc2)[C@@H]1c1ccc(CO)cc1	3.09	0.29	0.239	-1.77	-0.24	-0.131	-0.39	-0.554	-0.444	-1.06 (inactive)
